Assay outcomes deposited in PubChem by several laboratories.
A selection: hits, their analogues and other compounds. The true share with any hit is near 3.3%.
MITF act: increases MITF-driven TRPM1 promoter luciferase signal; 300,000 compounds, 0.75% hits; SK-MEL-5 TRPM1-promoter luciferase, 24 h; % of positive control, neutral wells = 0; AID 588334; activation, % at 12.5 µM;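 active = mean activation of at least 80% with every replicate also reaching 80%; inconclusive = mean reaches 80% but some replicate falls short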;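 also: 0% = neutral control wells and 100% = parthenolide positive control wells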
esBAF inh: inhibitors of esBAF chromatin remodeling in mouse ES cells | 350,000 compounds, 2% hits | reporter increase, % at 12.5 µM | Bmi1-luciferase knock-in reporter, 24 h; 100% = twice the neutral-well signal; in the data active = activation above about 40%; inconclusive = no clear call, values can overlap the other calls;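 also: 0% = median of the plate's neutral control wells and 100% = double that signal; a rise in the Bmi1 reporter signal indicates esBAF inhibition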
Statin myotox sup: suppression of simvastatin myotoxicity | C2C12 myotubes + simvastatin, ATP luminescence, 48 h; scaled: DMSO 0, geranylgeraniol control 100 | rescue of ATP level, % at 7.49 µM | 330,000 compounds, 0.78% hits | AID 602340;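 active = mean ATP rescue above about 67%, or every replicate alone reaching that limit, limit read from the data, passing the limit was not always enough; inconclusive = no clear call, values can overlap the other calls; inactive = mean under the limit and some replicate under it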;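 also: myotubes were challenged with 10 µM simvastatin during compound exposure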
Wnt bcat act: activators of Wnt/beta-catenin signaling. activation, % at 9.35 µM. Wnt/beta-catenin reporter cell assay, activator, plate reader. 300,000 compounds, 1.2% hits; in the data active = activation above about 30%, passing the limit was not always enough; inconclusive = no clear call, values can overlap the other calls;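 also: 0% = neutral control wells and 100% = positive control wells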
GAA850 FXN act: activators of GAA850 frataxin (FXN) promoter. HEK293 lucGAA850 FXN promoter luciferase reporter, 24 h; percent of 10 µM SAHA response. activation, % at 6 µM. 360,000 compounds, 0.56% hits. AID 540364;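 active = activation above the average of all compounds screened plus 3 SD, cutoff fixed separately per campaign, cut at about 7.5% in these data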;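 also: 0% = DMSO wells and 100% = 10 µM SAHA wells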
* = called active by the depositor; u = inconclusive; x = no result given.

SMILES	MITF act	esBAF inh	Statin myotox sup	Wnt bcat act	GAA850 FXN act
CCCNC(=O)Nc1ccc2c(c1)C(=O)N(C)C[C@H](OC)[C@@H](C)CN(Cc1ccncc1)[C@@H](C)CO2	x	-3	-16	x	x
C=CCc1ccc(OC(=O)NC2CCCCC2)c(OC)c1	58	51*	1	13	0
COc1cccc(/C=C/c2n[nH]c(=O)c(C#N)c2C)c1	-45	7	94*	0	1
O=C(Nc1cccc(C2=NCCN2)c1)Nc1cccc(C2=NCCN2)c1	-5	45*	-110	-4	-2
CC(C)C(=O)Nc1ccc2c(c1)C(=O)N(C)[C@H]1CC[C@H](CC(=O)Nc3ccccc3F)O[C@@H]1CO2	x	-1	24	x	x
CC(C)C(=O)Nc1ccc2c(c1)C(=O)N(C)[C@@H]1CC[C@H](CC(=O)NCc3ccccc3F)O[C@@H]1CO2	x	4	-9	x	x
O=C(Nc1ccc(Br)c(Cl)c1)c1ccco1	61	52*	12	x	5
C/C=C/c1cnc2c(c1)C(=O)N([C@@H](C)CO)C[C@H](C)[C@H](CN(C)Cc1cccc(C(=O)O)c1)O2	x	0	7	x	x
O=C(NCCc1ccccc1)c1n[nH]c2ccccc12	63	24	-4	52*	4
COc1ccc(C(N)=O)cc1N	-8	1	130*	1	1
CN1[C@@H]2Cn3c(ccc(-c4ccccc4)c3=O)[C@H]1[C@@H](C(=O)NCCc1ccccc1)[C@@H]2CO	x	2	-25	x	x
O=C(C=Cc1cccc(O)c1)c1ccccc1O	9	u	-4	-3	3
COc1ccc(C(=O)C=Cc2cccs2)c(O)c1	69	45*	4	48*	5
CN(C)c1ccc(/C=N/NC(=O)c2ccco2)cc1	44	-5	9	42*	0
O=C(c1cc(-c2cccc(Cl)c2)on1)N1CCCCCC1	113*	63*	7	21	6
O=c1[nH]c2ccccc2nc1-c1ccc(Cl)cc1	x	x	x	51*	3
COc1ccccc1NC(=O)CCCC(=O)OCC(=O)c1ccc(F)cc1	3	x	x	4	0
CN1C(=O)c2cc(NC(=O)C3CCCC3)ccc2OC[C@H]2O[C@H](CC(=O)NCC(F)(F)F)CC[C@H]21	x	6	3	x	x
COc1ccc2cc(C(=O)NCc3ccco3)c(=Nc3ccc(C(=O)O)cc3)oc2c1	-7	-7	-23	42*	3
Cc1nc2ccc(NC(=O)CSc3ccccc3)cc2s1	98*	54*	3	50*	4
CN1c2ccccc2C(=O)/C(=C\Nc2ncccn2)S1(=O)=O	x	x	x	2	0
Clc1c(CSc2nc3ccccc3o2)nc2ccccn12	9	1	6	x	4
Cc1cc(C)nc(NC(=O)CSc2nc3ccccc3s2)n1	42	31	u	0	2
C[C@H](NC(=O)C[C@H]1C[C@H]2c3cc(NC(=O)C4CCC4)ccc3O[C@H]2[C@H](CO)O1)c1ccccc1	x	8	3	x	x
COCC(=O)N1C[C@H]2[C@@H](c3ccccc31)[C@H](CO)N2C(=O)Nc1ccccc1Cl	x	2	-2	x	x
SMILES	MITF act	esBAF inh	Statin myotox sup	Wnt bcat act	GAA850 FXN act
COc1ccc(C(=O)Nc2ccccc2N2CCOCC2)cc1Br	-2	2	117*	x	-1
CNc1nc(C)c(C(=O)OCc2ccccc2)s1	x	75*	2	14	7
CN(C)C(=O)C[C@H]1CC[C@H](NC(=O)Nc2cccc(F)c2)[C@@H](CO)O1	x	2	2	x	x
Cc1onc(-c2ccccc2)c1C(=O)Nc1ccc2c(c1)OCCO2	-2	-7	16	-2	-4
COCC#Cc1cnc2c(c1)C(=O)N([C@H](C)CO)C[C@@H](C)[C@@H](CN(C)C(=O)NC1CCCC1)O2	x	-11	11	x	x
Cc1noc(C)c1S(=O)(=O)Nc1ccc2c(c1)C(=O)N([C@@H](C)CO)C[C@@H](C)[C@@H](CN(C)S(=O)(=O)c1ccc(Cl)cc1)OCCCC[C@H](C)O2	x	3	140*	x	x
Cc1c(/C=N/NC(=O)c2sc3ccccc3c2Cl)cnn1C	14	14	-8	x	1
C[C@H]1CN([C@@H](C)CO)C(=O)c2cccc(NS(=O)(=O)c3cccs3)c2O[C@@H]1CN(C)Cc1ccc(Oc2ccccc2)cc1	x	-6	83*	x	x
CN(CCC#N)C(=O)COC(=O)c1c2c(nc3ccccc13)/C(=C\c1ccco1)CC2	31	56*	-5	-2	2
Cc1cccc(-c2nnc(NC(=O)c3cccs3)s2)c1	44	47*	3	28	1
O=C(C[C@@H]1CC[C@H]2[C@@H](COC[C@@H](O)CN2C(=O)c2ccccc2F)O1)NCc1ccc(Cl)cc1	x	-6	1	x	x
COc1cc(C=O)ccc1OCc1cccc(Br)c1	u	x	x	42*	3
O=C(NCC1CCCO1)c1ccc(COc2ccccc2)cc1 (stereo not given)	21	49*	-8	9	2
CNC[C@H]1OCCCC[C@@H](C)Oc2ccc(NS(=O)(=O)c3cn(C)cn3)cc2C(=O)N([C@H](C)CO)C[C@H]1C	x	-8	x	x	x
CCCOc1ccc(N2C(=O)CC(N3CCN(C(=O)c4ccco4)CC3)C2=O)cc1 (stereo not given)	x	-8	x	x	-3
CN1C(=O)c2cc(NC(=O)c3ccc(F)c(F)c3)ccc2OC[C@H]2O[C@@H](CC(=O)O)CC[C@H]21	x	0	10	x	x
COCC(=O)Nc1ccc2c(c1)[C@H]1C[C@@H](CC(=O)N3CCc4ccccc4C3)O[C@@H](CO)[C@H]1O2	x	-2	-1	x	x
O=C(COC(=O)c1ccccc1Br)NC1CCCC1	58	50*	3	-6	5
CS(=O)(=O)Nc1ccc2c(c1)[C@H]1C[C@H](CC(=O)NCc3cccnc3)O[C@H](CO)[C@H]1O2	x	0	-4	x	x
C[C@@H]1CN([C@@H](C)CO)C(=O)c2cc(NC(=O)Cc3ccccc3)ccc2O[C@@H]1CN(C)C(=O)Nc1ccc2c(c1)OCO2	x	6	32	x	x
Brc1cccc(Nc2nc(-c3cccnc3)cs2)c1	16	49*	-30	27	6
C[C@H]1CN([C@@H](C)CO)C(=O)c2c(c3ccccc3n2C)-c2ccccc2CO[C@@H]1CN(C)C(=O)c1ccncc1	x	1	x	x	x
O=C(/C=C/Nc1cccc(O)c1)c1ccccc1	4	-7	-4	48*	-3
COc1cccc2cc(C(=O)N3CCCCC3C)c(=O)oc12 (stereo not given)	-1	-3	-60	x	-1
Oc1ccc(Br)cc1CNc1cccc2cccnc12	x	-2	83*	-3	1
SMILES	MITF act	esBAF inh	Statin myotox sup	Wnt bcat act	GAA850 FXN act
O=C(NCCc1ccc(O)cc1)c1ccc(Cl)cc1	98*	u	18	x	3
COc1ccc(/C=C/C(=O)O/N=C(\N)c2ccccn2)cc1OC	81*	u	-5	1	5
O=C(OCC(=O)N1CCCc2ccccc21)c1ccccc1[N+](=O)[O-]	84*	111*	-1	-2	3
CCOC(=O)c1sc(NC(=O)c2ccc(=O)[nH]c2)nc1C	-5	-10	7	1	-1
CC(C)(C)C(=O)N/C(N)=N/c1nc2ccccc2o1	u	15	-5	65*	6
Cc1noc(C)c1S(=O)(=O)Nc1ccc2c(c1)C(=O)N([C@@H](C)CO)C[C@@H](C)[C@@H](CN(C)CC1CCCCC1)O2	x	2	10	x	x
Cc1ccccc1C(=O)O/N=C(\N)c1ccncc1	27	x	x	40*	3
